Source: PubChem BioAssay
Rab9 prom act: qHTS Assay for Rab9 Promoter Activators | Huh7 Rab9 promoter-luciferase reporter, luminescence, 24 h | Potency, µM (titrated, usually from 9.22 µM), without a hit: at the top dose activation, negative = inhibition, most hits filed as activators | 2.8% of 320,000 active | AID 485297, 2010; also: % of control where 0% means no effect; nearly all actives have a fitted effect of over 60% in size
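Huh7 reporter line, Rab9 promoter upstream of luciferase. Compound exposure 24 h at 37 °C in reduced-serum medium with 10% FBS. Read-out: luminescence.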
SMN2 splice up: qHTS Assay for Enhancers of SMN2 Splice Variant Expression | HEK293 SMN2-luciferase splicing reporter, luminescence, 30-36 h | Potency, µM (series often up to 46.1 µM), for the others: top-dose activity change, positive = activation, most hits filed as activators | 2.8% of 210,000 active; also: % of control where 0% means no effect; nearly all actives have a fitted effect of over 55% in size
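qHTS luciferase splicing reporter: luminescence rises when SMN2 exon 7 is included in transfected HEK293 cells. Compound exposure lasted 30-36 h at 37C, with 4.5 mM final sodium butyrate as control, followed by a ONE-Glo read.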
ELG1 genotox: qHTS screen for small molecules that induce genotoxicity in human embryonic kidney (HEK293T) cells expressing luciferase-tagged ELG1; 1.3% of 330,000 active; AID 504466, 2011; Potency, µM (highest dose often 46 µM), inactives show at the top dose activity change, positive = activation, usual class: activators; HEK293T ELG1-luciferase reporter, luminescence, 16 h; also: % of control where 0% means no effect; nearly all actives have a fitted effect of over 60% in size
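After overnight (16 hr) compound treatment at 37 °C, ELG1-luciferase HEK293T cells were lysed with ONE-Glo; luminescence quantified 30 min later at room temperature.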
KinaseGlo FLuc: Counterscreen for Luciferase (Kinase-Glo TM) Inhibition | Luciferin 4-monooxygenase (Photuris pensylvanica), Q27757 | 0.28% of 200,000 active | Potency, µM (highest dose often 38.3 µM), inactives show top-dose activity change, negative = inhibition, hits mostly inhibitors | Kinase-Glo luciferase, ATP luminescence, 8 min; also: % is scaled to controls: 0 for no effect and ±100 for the full control effect; nearly all actives have a fitted effect of over 60% in size
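Luminescence was the read-out, taken after 8-minute incubation at ambient temperature. Luciferase turned over luciferin with 10 uM ATP in imidazole pH 7.2 buffer containing KCl, MgCl2, Tween 20 and BSA.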
FLuc counter: qHTS profiling assay for firefly luciferase inhibitor/activator using purifed enzyme and Km concentrations of substrates (counterscreen for miR-21 project); Potency, µM (doses to about 57.5 µM), for the others: top-dose activity change, negative = inhibition, actives largely listed as inhibitors; AID 588342, 2011; 6.9% of 360,000 active; purified FLuc, Km substrates, luminescence inhibition;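 also: plate controls were vehicle for no effect and reference inhibitor for full effect; nearly all actives have a fitted effect of over 55% in size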
Target sequence (P08659 whole entry, looked up): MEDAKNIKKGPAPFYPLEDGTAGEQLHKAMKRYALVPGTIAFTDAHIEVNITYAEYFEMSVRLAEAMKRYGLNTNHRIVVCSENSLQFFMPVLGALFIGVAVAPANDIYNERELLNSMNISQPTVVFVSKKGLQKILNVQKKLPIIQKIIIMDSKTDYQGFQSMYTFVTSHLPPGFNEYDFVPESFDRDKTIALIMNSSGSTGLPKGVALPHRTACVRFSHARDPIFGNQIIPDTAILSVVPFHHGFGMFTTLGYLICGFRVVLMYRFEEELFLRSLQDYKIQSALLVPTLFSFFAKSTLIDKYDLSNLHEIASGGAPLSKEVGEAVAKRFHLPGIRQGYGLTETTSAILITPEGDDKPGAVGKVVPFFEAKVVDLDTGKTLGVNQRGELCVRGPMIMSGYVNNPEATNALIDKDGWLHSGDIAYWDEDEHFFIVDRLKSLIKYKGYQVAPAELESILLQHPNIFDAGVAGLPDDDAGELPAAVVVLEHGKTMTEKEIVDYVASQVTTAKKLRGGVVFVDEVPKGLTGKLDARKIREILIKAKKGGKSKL
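Purified P. pyralis luciferase, 10 nM final, with Km-level 10 uM D-luciferin and 10 uM ATP in 50 mM Tris acetate pH 7.5, 10 mM Mg acetate, 0.01% Tween-20, 0.05% BSA; 6-point qHTS titration about 60 µM downward; luminescence read.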
NPC1 prom act: qHTS Assay for NPC1 Promoter Activators; Huh7 NPC1 promoter luciferase reporter, 24 h; Potency, µM (top dose mostly 9.22 µM), for inactives: top-dose activation, actives largely listed as activators; 2.4% of 320,000 active; AID 485313, 2010; also: % of control where 0% means no effect; nearly all actives have a fitted effect of over 60% in size
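Huh7 reporter cells (NPC1 promoter driving luciferase) are dosed with compound for 24 h at 37 °C, 5% CO2; luciferase detection reagent is then added and luminescence measured after 10 min at ambient temperature.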
The depositor's hits bear a star; ? = inconclusive; nt = not tested or not shown; [ ] = dose if it differs, or a comment. A selection: hits, their analogues and other compounds. The true share with any hit is near 7.5%. Calls follow the shape of the dose curve; as a rule, active = well fitted curve in the direction sought with a large enough effect; inconclusive = small, poorly fitted or top-dose-only effect, or another doubt; inactive = no such curve, though single readings can be large; an effect the other way counts as inactive or inconclusive. Potency is read from the fitted curve at half-maximal effect.

SMILES	Rab9 prom act	SMN2 splice up	ELG1 genotox	KinaseGlo FLuc	FLuc counter	NPC1 prom act
COC(=O)c1cc(S(=O)(=O)NCc2ccc3c(c2)OCO3)cn1C	-1%	nt	0%	nt	1%	2%
COC(=O)c1ccc(NC(=O)c2ccccc2N(C)S(C)(=O)=O)cc1	-5%	21%	0%	-2%	0%	1%
COc1ccc(NC(=O)CN(C)C(=O)CNC(=O)c2sc3ccccc3c2Cl)cc1	?	nt	?	nt	3µM*	?
Cc1ccc(C(=O)Nc2ccc(O)cc2C(=O)O)cc1	-1%	-3%	-5%	17%	11µM*	-4%
O=C(NC1CCCCC1)C(=S)NC1CCCCC1	3.5µM*	14µM*	?	-2%	?	2.8µM*
CCc1ccc(NC(=O)CCc2c(C)nn(-c3ccc(N4CCCCC4)nn3)c2C)cc1	?	nt	13%	nt	12µM*	?
O=C1C(Cl)=C(N2CCCCC2)C(=O)N1Cc1ccccc1	-3%	-25%	-1%	-7%	-2%	-6%
Cc1sc(NC(=O)CCCC(=O)O)c(C(N)=O)c1-c1ccccc1	4%	-1%	?	3%	0.76µM*	16%
O=C(CSc1nnc(-c2cccnc2)o1)Nc1ccccc1F	3.2µM*	nt	?	nt	-1%	3.2µM*
Cc1ccc(OCC(=O)Nc2ccccc2F)cc1C	?	nt	10µM*	-5%	9.5µM*	22%
COc1ccc(CNC(=O)c2oc3c(c2C)-c2nn(Cc4ccc(Cl)cc4)cc2CC3)cc1	nt	nt	nt	nt	5%	nt
Cc1ccn2c(NC(=O)c3ccccc3)c(-c3cccs3)nc2c1	3%	0%	0%	-1%	-16%	-1%
COc1cccc(/C=C2/C(=O)NN(c3ccccc3)C2=O)c1	0%	nt	-1%	nt	24µM*	-2%
O=C(Cc1ccccc1[N+](=O)[O-])OCC(=O)c1c[nH]c2ccccc12	?	nt	13%	nt	11µM*	?
CC(C)(O)C#Cc1ccc(C(=O)NC2CCCCC2)s1	?	?	?	1%	?	29%
CCc1cccc(NC(=O)C(CC)n2nc(C)c3sc4ccccc4c3c2=O)c1 (stereo not drawn)	nt	nt	nt	nt	-19%	nt
O=C(COC(=O)c1ccc([N+](=O)[O-])cc1Cl)Nc1cccnc1Cl	-5%	nt	0%	nt	-7%	-1%
CCCCCCCCCCCCC1CO1 (stereo not drawn)	nt	13%	nt	nt	nt	nt
Cc1ccccc1NC(=O)c1cccc(C(=O)Nc2ccccc2C)n1	0%	nt	-7%	nt	4%	-2%
O=C(Cn1nnc(-c2ccccc2)n1)OCc1ccccc1	0%	-3%	-1%	-6%	?	2%
Cc1ccc(NC(=O)c2cnccn2)c(Br)c1	?	nt	?	nt	21µM*	?
N#C/C(=C\c1ccc(O)cc1)C(=O)N1CCCC1	-1%	nt	4%	nt	-12%	-3%
CCOc1ccc(OCC)c(Nc2cc(C)nc3nc(-c4ccco4)nn23)c1	nt	nt	nt	nt	-4%	nt
NC(=O)c1ccc(F)cc1	-4%	-1%	2%	-3%	1%	1%
CCCOc1ccc(C(=O)Nc2ccc(N(C)C)cc2)cc1	?	92%	5.6µM*	-4%	0.76µM*	15%
SMILES	Rab9 prom act	SMN2 splice up	ELG1 genotox	KinaseGlo FLuc	FLuc counter	NPC1 prom act
Cc1nn(-c2ccc(N3CCCC3)nn2)c(C)c1CCC(=O)N1CCN(c2ccccc2)CC1	nt	nt	nt	nt	-10%	nt
CCSc1nsc(NC(=O)Nc2cccc(F)c2)n1	-23%	nt	-1%	nt	19µM*	-7%
Brc1ccc(Cn2c(-c3ccc(Br)o3)nc3ccccc32)o1	11%	19%	5%	0%	19µM*	13%
CCOc1ccc(CCNC(=O)C(CCC(N)=O)NC(=O)OCc2ccccc2)cc1OCC (stereo not drawn)	-3%	?	0%	2%	6%	-2%
O=c1c2ccccc2sn1-c1cc(S(=O)(=O)N2CCOCC2)ccc1N1CCCC1	-2%	14%	-1%	-3%	5.4µM*	12%
COc1ccc(CCNc2oc(/C=C/c3ccc(OC)c(OC)c3)nc2C#N)cc1	nt	-2%	nt	nt	-5%	nt
CCOc1ccccc1-c1noc(CSc2nnc(-c3ccccc3)n2-c2ccc(F)cc2)n1	nt	0%	nt	nt	0%	nt
COc1ccc(-n2nc(C(=O)NCC(=O)N3CCN(c4ccccc4)CC3)c3ccccc3c2=O)c(OC)c1	?	nt	0%	nt	0.54µM*	?
Cc1cccc(NC(=O)c2ccc3ccccc3n2)c1C	?	13µM*	?	-7%	0.85µM*	?
COc1ccc(S(=O)(=O)Nc2cccc(-c3ccc(N4CCC(C)CC4)nn3)c2)c(OC)c1	nt	nt	nt	nt	2.7µM*	nt
COc1ccc(-n2c(C)nc3cc(C(=O)NC4CCCC4)ccc32)cc1	nt	nt	nt	nt	-1%	nt
NC(=O)COC(=O)c1cc(=O)[nH]c2ccccc12	0%	nt	0%	nt	1%	-3%
c1ccc(CCc2nc(-c3ccccn3)no2)cc1	2.2µM*	11µM*	?	2%	13µM*	3.2µM*
CS(=O)(=O)c1ccccc1-c1nc(-c2cccc(Cl)c2)no1	?	-13%	7%	5%	?	0%
CC(C)c1cc(C(=O)N/N=C/c2cccnc2)cs1	-5%	?	16%	0%	?	-1%
O=S(=O)(N/N=C\c1ccc2c(c1)OCO2)c1ccccc1	0%	nt	8%	nt	21µM*	0%
N#C/C(=C\c1cccc(OCC(=O)O)c1)c1nc2ccccc2[nH]1	13%	nt	2%	nt	17µM*	-4%
COc1cccc(-c2noc(-c3cc(C(C)C)[nH]n3)n2)c1OC	nt	nt	nt	nt	17µM*	nt
Cc1cc(C(=O)CSc2nncn2C)c(C)n1-c1ccccc1	0.45µM*	11µM*	-4%	-3%	8.5µM*	2µM*
CCc1ccc(OCCCC(=O)Nc2ccc(N3CCCCC3)cc2)cc1	-1%	-22%	-1%	-1%	-1%	-3%
CNc1ccccc1C(C)(C)c1cc(-c2ccc(F)cc2)no1	-30%	-66%	0%	2%	4%	-14%
Brc1ccccc1-n1nnc(-c2nccs2)n1	1.4µM*	nt	8.2µM*	nt	7.6µM*	2.5µM*
COc1cc(OC)cc(C(=O)NCCOc2ccccc2)c1	1µM*	26%	12µM*	-1%	?	1.6µM*
